# According to PubChem BioAssay (EPA / NIEHS):
# Records with an inconclusive call do not appear. Active and inactive are the calls of the source. The calls were made as follows, unless noted: active = hit-call score of the fitted dose curve at least 0.9, where 1 is the maximum; inactive = score below 0.9.
# Legend:
# [1] = CCTE_Deisenroth_5AR_NBTE_donor: CCTE's 5alpha-reductase NanoBRET Target Engagement Assay […], Deisenroth Lab (AID 2284319); conditions: actives raise or lower the signal
# Summary of the method: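 HEK293T cells were reverse transfected with an SRD5A2-NanoLuc vector for 20 h, exposed to test chemical (8 points, 10 nM - 29.9 uM) for 3 h, then testosterone tracer for 2 h more. Donor luminescence (460 nm) was read; bidirectional fit versus DMSO.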
# [2] = CCTE_Deisenroth_5AR_NBTE_acceptor: CCTE's 5alpha-reductase NanoBRET Target Engagement Assay - Autofluorescence Screen, Deisenroth Lab (AID 2284321); conditions: actives raise or lower the signal;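 also: compound fluorescence in the acceptor channel under 460 nm excitation flags autofluorescence artifacts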
# Summary of the method: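 Autofluorescence counter-screen: chemicals at an assumed nominal 100 uM in DMSO were scanned in three independent runs with 460 nm excitation. Gain or loss of acceptor signal was fitted bidirectionally against DMSO.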
# [3] = tested on: IYD (gene 389434); assay: CCTE_GLTED_hIYD: CCTE's human Iodotyrosine Deiodinase (xIYD) Inhibition Assay, Great Lakes Toxicology and Ecology Division (GLTED) Lab (AID 2284317; active = hit-call score of the fitted dose curve at least 0.9, where 1 is the maximum;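 also: cell-free human IYD enzyme made in baculovirus insect cells; iodide freed from monoiodotyrosine measured by cerium arsenite color change at 420 nm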)
# Summary of the method: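 In the IYD assay, iodide released from MIT by insect-cell-expressed human enzyme was quantified after 3 h via Sandell-Kolthoff rate at 420 nm, with plate-wise normalization to MNT and solvent controls.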
# [4] = IUF_NPC2-5_viability_120hr: Viability Assessment at 120 hours in the Leibniz Research Institute for Environmental Medicine (IUF) Neural Progenitor Cell Migration and Differentiation Assay (NPC2-5) (AID 2284312)
# Summary of the method: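 Alamar blue resorufin fluorescence read after 5 days of differentiation, with compound present from day 0 and replenished at day 3. Primary hNPC spheres on laminin-coated plates, 37C; seven concentrations plus solvent control, fitted against DMSO.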
# [5] = CCTE_Mundy_HCI_iCellGluta_NOG_NeuriteLength: CCTE's Neurite Outgrowth Assay in iCellGluta cells for Neurite Length, Mundy Lab (AID 2284318; active = hit-call score of the fitted dose curve at least 0.9, where 1 is the maximum)
# Summary of the method: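 Automated high-content imaging of betaIII-tubulin (Alexa Fluor-488) and Hoechst-stained cells gave neurite length, normalized to the DMSO baseline.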
# [6] = tested on: TTR (gene 7276); assay: CCTE_GLTED_hTTR_0.5uM: CCTE's human Transthyretin (hTTR) Inhibition Assay, with 0.5uM TTR, Great Lakes Toxicology and Ecology Division (GLTED) Lab (AID 2284320)
# Summary of the method: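 Probe (ANSA) displacement from 0.5 uM human transthyretin was followed by fluorescence (ex 380, em 475) after a 2 h incubation with chemical. Activity was scored as signal loss and fitted positively relative to DMSO.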
smiles,measurement,setting,value
c1cc[c]([Hg][c]2ccccc2)cc1,outcome,[1],inactive
same,outcome,[2],inactive
CCC(C)(C)c1ccc(O)c(C(C)(C)CC)c1,AC50,[3],37 µM (active)
CC(C)(c1ccc(OCC2CO2)cc1)c1ccc(OCC2CO2)cc1 (centres undefined),outcome,[3],inactive
same,outcome,[1],inactive
same,outcome,[2],inactive
C[C@H]1CCCC(=O)CCC/C=C/c2cc(O)cc(O)c2C(=O)O1,outcome,[1],inactive
same,outcome,[2],inactive
O=C1C(Cl)=C(Cl)C(=O)c2ccccc21,AC50,[3],55 µM (active)
same,AC50,[1],50 µM (active)
same,outcome,[2],inactive
C=CC(=O)OCCCCCC(C)C,outcome,[3],inactive
CCCCCCCCc1ccc(O)cc1,AC50,[3],35.7 µM (active)
COP(=O)(OC)O/C(=C\Cl)c1cc(Cl)c(Cl)cc1Cl,AC50,[4],1.06 µM (active)
same,outcome,[3],inactive
same,AC50,[5],51.5 µM (active)
O=C1C2(Cl)C3(Cl)C4(Cl)C(Cl)(Cl)C5(Cl)C3(Cl)C1(Cl)C5(Cl)C24Cl (centres undefined),AC50,[3],40.1 µM (active)
same,AC50,[5],15 µM (active)
O=C(O)C(F)(F)C(F)(F)C(F)(F)C(F)(F)C(F)(F)C(F)(F)C(F)(F)C(F)(F)C(F)(F)C(F)(F)F,AC50,[3],51.3 µM (active)
same,outcome,[1],inactive
same,AC50,[6],1.98 µM (active)
same,outcome,[2],inactive
O=[N+]([O-])c1ccc(O)c([N+](=O)[O-])c1,outcome,[1],inactive
same,outcome,[2],inactive
